The list is not random: actives were taken first. Their share in the collection is about 8.6%.
Marburg entry: inhibitors of Marburg virus binding or entry into cells | Marburg virus pseudotype entry/binding inhibition, cell-based | Potency, µM (top dose mostly 49.2 µM), usual class: inhibitors | 18,000 compounds, 6.5% hits | AID 720532
Lassa entry: Lassa virus entry inhibition; Lassa virus pseudotyped entry inhibition, cell-based qHTS; Potency, µM (titrated, usually from 49.2 µM), actives largely listed as inhibitors; 18,000 compounds, 4.1% hits
A number is an active result; 0 = inactive; ? = inconclusive; - = no result given; ! = a repeat was not active; [ ] = remark or other dose. Calls come from the whole dose curve; tested in HEK293 cells.

SMILES | Marburg entry | Lassa entry
C[C@H]1C=CCC(=O)N[C@@H](c2ccc3ccccc3c2)[C@@H](C)C=CCC(=O)N[C@@H]1c1ccc2ccccc2c1 | 0[8.59 µM] | 0[8.59 µM]
C[C@@H]1CC[C@H]2C(=O)N(Cc3ccc(Cl)cc3)C[C@@H](O)CN2[C@H]1c1cccc(Br)c1 | 0[8.59 µM] | 0[8.59 µM]
COc1cc(Br)c(C[N+]2(CCOCCC3CCC4CC3C4(C)C)CCOCC2)cc1OC (centres undefined) | ? | 4.47µM
CCCCCCCCCCCCCCCC[N+](C)(C)C | 8.91µM! | ?
CCCCCCCCCC(=O)O | 0 | 0
COC(=O)CC=C1c2ccccc2C[C@H](OC)[C@@H]1C | 0[8.59 µM] | 0[8.59 µM]
O=c1c(O)c(-c2ccccc2)oc2cc(O)cc(O)c12 | 0 | 0
CCCCCCC(C)(C)c1cc(OC)c2c(c1)OC(C)(C)[C@@H]1CC=C(C)C[C@@H]21 | 0 | 0
CC(CCN1CCCc2nc(C)c(C)cc21)=NO[C@H](C)CN1CCCc2nc(C)c(C)cc21 | 0[8.59 µM] | 0[8.59 µM]
CN1CCN([C@@H]2C[S+](=O)([O-])N[C@@H]2COCc2ccccc2)CC1 | 0 | 0
CCSc1ccc2c(c1)N(CCCN1CCN(C)CC1)c1ccccc1S2 | ? | 0
COc1cc2c(cc1OC)C(=O)C(CC1CCN(Cc3ccccc3)CC1)C2 (centres undefined) | ? | 0
CCCC(=O)O[C@]1(C(=O)CO)CC[C@H]2[C@@H]3CCC4=CC(=O)CC[C@]4(C)[C@H]3[C@@H](O)C[C@@]21C | 0 | 0
COc1cc(-c2c(OC)cccc2OC)cc2c1OCCN(C(=O)CCn1nc(C)cc1C)C2 | 0 | 0
O=c1c(-c2ccccc2)c1-c1ccccc1 | 14µM | 7.1µM
CCCN(CCC)C(=O)C(CCC(=O)OCCCN1CCN(CCOC(=O)Cc2c(C)n(C(=O)c3ccc(Cl)cc3)c3ccc(OC)cc23)CC1)NC(=O)c1ccccc1 (centres undefined) | 14µM | 22µM
C=C1CC[C@@]2(O)[C@H]3Cc4ccc(O)c5c4[C@@]2(CCN3CC2CC2)[C@H]1O5 | 0 | 0
CS(=O)(=O)Nc1ccc(-c2ccc3c(NC(=O)C4CC4)n[nH]c3c2)cc1 | 0 | 0
CN[C@@H]1CCc2[nH]c3ccc(C(N)=O)cc3c2C1 | 0 | 0
O=C(OCc1cn([C@H]2C[C@H](c3ccc(Cl)cc3)N(C(=O)c3cccs3)C[C@H]2O)nn1)c1ccccc1 | 0 | -
CCc1cc2c(nc1CC)CCN(CCC(C)=NOCC[C@@H]1C=C[C@H](OC(C)=O)[C@@H](COC(C)=O)O1)C2 | ? | 0[8.59 µM]
O[N+]1=CC=CCC1=S.On1ccccc1=S.[Zn] | 4.5µM | 3.5µM
CC(C)OC(=O)c1cc2c(OCC(O)CNC(C)(C)C)cccc2[nH]1 (centres undefined) | 35µM | 0
CN1CCN2c3ccccc3Cc3ccccc3C2C1 (centres undefined) | 35µM | ?
C[C@@]12C(=O)OC(=O)[C@]1(C)C1CCC2O1 | 4.5µM | 2.2µM
SMILES | Marburg entry | Lassa entry
CC(C)C[C@@H]1COc2cccc(NN3CCN(C)CC3)c2S(=O)(=O)N1 | 0 | 0
CCCCC/C=C/C=C1/C(=O)C=C[C@@H]1C/C=C\CCCC(=O)O | ? | 15.8µM!
CN(C)c1ccc2nc3ccc(=[N+](C)C)cc-3sc2c1 | 3.5µM | 11µM
CC1=C(C(=O)Nc2ccc3[nH]ncc3c2)C(c2ccc(Cl)c(Cl)c2)CC(=O)N1 (centres undefined) | 0 | 0
C#C[C@@]1(OC(C)=O)CC[C@@H]2[C@@H]3CCC4=C[C@@H](OC(C)=O)CC[C@H]4[C@H]3CC[C@]21C | 0 | 0
COC(=O)CC=C[C@@H](C)[C@@H](C=NOC[C@@H](O)[C@H]1O[C@@H]2OC(C)(C)O[C@H]2[C@@H]1O)OC | 0[8.59 µM] | 0[8.59 µM]
c1ccc(CCNc2nc(-c3ccccc3)cs2)cc1 | ? | 16µM
c1ccc2nc3ccccc3cc2c1 | ? | 0
C[C@H]1CN(c2ccc(Br)cc2)C(=O)[C@H]1CC(=O)Nc1ccccc1 | 0 | 0
O=C(NN=C1C[C@@H](O)[C@H](O)[C@H]2[C@@H]3C(=O)N(C[C@@H]4CCCO4)C(=O)[C@@H]3CC[C@@H]12)OCc1ccccc1 | 0[8.59 µM] | -
CCN1CCCC1CNC(=O)c1cnn(-c2nccc(-c3cc4ccccc4o3)n2)c1C1CC1 (centres undefined) | ? | 0
COC(=O)C1=C(C(=O)OC)[C@@H]2N(C)c3ccccc3[C@@]23CCC(=O)N(Cc2ccco2)C3=N1 | 0[8.59 µM] | -
N#Cc1ccc2c(c1)C[C@]1(CCCCN3C(=O)c4ccccc4C3=O)Oc3c(c(=O)oc4ccc(F)cc34)[C@@H]2O1 | 0[8.59 µM] | 0[8.59 µM]
CC(=O)OC[C@H]1O[C@H](C#Cc2ccc(F)cc2F)C=C[C@H]1OC(C)=O | 0[8.59 µM] | 0[8.59 µM]
CO[C@]1(C)C[C@H]2O[C@]1(C)n1c3ccccc3c3c4c(c5c6ccccc6n2c5c31)C(=O)N(C)C4 | 0 | 0
CCCCC(=O)O[C@@]1(C(=O)CO)C(C)CC2C3CCC4=CC(=O)C=C[C@@]4(C)[C@]3(F)C(O)C[C@]21C (some centres undefined) | 0 | 0
Cc1ccc(C(=O)Nc2ccc(S(=O)(=O)O)c3cc(S(=O)(=O)O)cc(S(=O)(=O)O)c23)cc1NC(=O)c1cccc(NC(=O)Nc2cccc(C(=O)Nc3cc(C(=O)Nc4ccc(S(=O)(=O)O)c5cc(S(=O)(=O)O)cc(S(=O)(=O)O)c45)ccc3C)c2)c1 | 3.1µM! | 0
O=C(C1CCCCC1)N1C[C@H](O)[C@H](n2cc(C3CC3)nn2)C[C@@H]1c1ccc(Cl)cc1 | 0 | 0
CCCCCCN1C[C@@H](O)[C@H](n2cc(COC(=O)c3ccccc3)nn2)C[C@H]1c1ccccc1 | 0 | 0
CCCCCCCc1cc2ccccc2c2c(C(=O)OC)c(C(=O)OC)c(C(=O)OC)n12 | 0[8.59 µM] | -
COC(=O)C1=C(C(=O)OC)[C@@H]2N(CC=C(C)C)c3ccccc3[C@@]23CCC(=O)N(CCc2ccccn2)C3=N1 | 0[8.59 µM] | 0[8.59 µM]
COc1cc(-c2ccc(-[n+]3nc(-c4ccccc4)nn3-c3ccc([N+](=O)[O-])cc3)c(OC)c2)ccc1-[n+]1nc(-c2ccccc2)nn1-c1ccc([N+](=O)[O-])cc1 | 14.1µM | 14.1µM
c1ccc(-c2csc(-c3nc4ccccc4[nH]3)n2)cc1 | 0 | ?
CC(C)(C)NC[C@H](O)COc1ccccc1C1CCCC1 | 7.94µM | ?
C[C@H]1CN(c2ccccc2)C(=O)[C@H]1CC(=O)Nc1ccc(Br)cc1 | 0 | 0
SMILES | Marburg entry | Lassa entry
Cn1c2ccccc2c2c3c(c4c5ccccc5n(CCC#N)c4c21)CNC3=O | ? | 11.2µM
C=C1CC[C@H](O)C/C1=C\C=C1/CCC[C@]2(C)[C@@H]([C@H](C)CCCC(C)C)CC[C@@H]12 | 0 | ?
COc1ccc(C=CC2=CC3(C)CC2(C)C(c2ccc(OC)cc2)CC3=O)cc1 (centres undefined) | 0[8.59 µM] | 0[8.59 µM]
CCCCN(CCCC)C(=S)[S-].CCCCN(CCCC)C(=S)[S-].[Zn+2] | 6.3µM | 11µM
CC(C)(C)NCC(O)c1ccc(O)c(CO)c1 (centres undefined) | 0 | 0
CC(=O)N1CCC[C@H]1C(=O)NCC1Cc2cc(Cl)cc(-c3ccc4[nH]ccc4c3)c2O1 (some centres undefined) | 0 | 0
CSC[C@H]1CN(CCc2ccccc2)C(=O)[C@H]1CC(=O)Nc1ccccc1 | 0 | 0
Oc1ccc2c3c1O[C@H]1c4[nH]c5ccccc5c4C[C@@]4(O)C(C2)N(CC2CC2)CCC314 (some centres undefined) | 13µM | ?
C[C@@H]1[C@@H](c2ccccc2)Cc2nc3ccccc3nc2C[C@H]1C(=O)N1CCCC1 | 0[8.59 µM] | 0[8.59 µM]

High-throughput results: PubChem, National Center for Advancing Translational Sciences (NCATS)
